SMN2 splice enh: qHTS Assay for Enhancers of SMN2 Splice Variant Expression. HEK293 SMN2-luciferase splicing reporter, luminescence, 30-36 h. Potency, µM (doses to about 46.1 µM), usual class: activators. actives 2.8% (n = 210,000); further: nearly all actives have a fitted effect of over 55% in size
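qHTS luciferase splicing reporter: luminescence rises when SMN2 exon 7 is included in transfected HEK293 cells. Compound exposure lasted 30-36 h at 37C, with 4.5 mM final sodium butyrate as control, followed by a ONE-Glo read.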
NPC1 promoter act: qHTS Assay for NPC1 Promoter Activators; actives 2.4% (n = 320,000); Huh7 NPC1 promoter luciferase reporter, 24 h; Potency, µM (doses to about 9.22 µM), most hits filed as activators; further: nearly all actives have a fitted effect of over 60% in size
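In 1536-well qHTS, Huh7 cells harboring an NPC1 promoter–luciferase construct received compound for 24 h; activation was quantified by luminescence following luciferase reagent addition.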
ELG1 genotoxic: qHTS screen for small molecules that induce genotoxicity in human embryonic kidney (HEK293T) cells expressing luciferase-tagged ELG1. HEK293T ELG1-luciferase reporter, luminescence, 16 h. Potency, µM (titrated, usually from 46 µM), actives largely listed as activators. actives 1.3% (n = 330,000). AID 504466, 2011; further: nearly all actives have a fitted effect of over 60% in size
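Screening used a luciferase reporter fused to human ELG1 in HEK293T cells. Luminescence was read on a CCD plate imager after 16 hr exposure and 30 min ONE-Glo incubation.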
KinaseGlo FLuc: Counterscreen for Luciferase (Kinase-Glo TM) Inhibition. Luciferin 4-monooxygenase (Photuris pensylvanica), Q27757. Kinase-Glo luciferase, ATP luminescence, 8 min. Potency, µM (top dose mostly 38.3 µM), most hits filed as inhibitors. actives 0.28% (n = 200,000); further: nearly all actives have a fitted effect of over 60% in size
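Kinase-Glo luciferase light output from ATP and luciferin was measured with 10 uM ATP, within the enzyme's linear range. Buffer: 50 mM imidazole pH 7.2, 50 mM KCl, 7 mM MgCl2, 0.01% Tween 20, 0.05% BSA; luminescence read after 8 min at ambient temperature.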
Rab9 prom act: qHTS Assay for Rab9 Promoter Activators | Potency, µM (titrated, usually from 9.22 µM), hits mostly activators | actives 2.8% (n = 320,000) | Huh7 Rab9 promoter-luciferase reporter, luminescence, 24 h; further: nearly all actives have a fitted effect of over 60% in size
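Cells were plated at 1500 per well in reduced-serum medium with 10% FBS and left 2 h. Compound in DMSO was then added for 24 h at 37 °C. Reporter signal was read by luminescence after 10 min with luciferase detection reagent.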
FLuc counter: qHTS profiling assay for firefly luciferase inhibitor/activator using purifed enzyme and Km concentrations of substrates (counterscreen for miR-21 project). Luciferin 4-monooxygenase (Photinus pyralis), P08659. purified FLuc, Km substrates, luminescence inhibition. Potency, µM (series often up to 57.5 µM), hits mostly inhibitors. actives 6.9% (n = 360,000); further: nearly all actives have a fitted effect of over 55% in size
Target sequence (P08659 whole entry, looked up): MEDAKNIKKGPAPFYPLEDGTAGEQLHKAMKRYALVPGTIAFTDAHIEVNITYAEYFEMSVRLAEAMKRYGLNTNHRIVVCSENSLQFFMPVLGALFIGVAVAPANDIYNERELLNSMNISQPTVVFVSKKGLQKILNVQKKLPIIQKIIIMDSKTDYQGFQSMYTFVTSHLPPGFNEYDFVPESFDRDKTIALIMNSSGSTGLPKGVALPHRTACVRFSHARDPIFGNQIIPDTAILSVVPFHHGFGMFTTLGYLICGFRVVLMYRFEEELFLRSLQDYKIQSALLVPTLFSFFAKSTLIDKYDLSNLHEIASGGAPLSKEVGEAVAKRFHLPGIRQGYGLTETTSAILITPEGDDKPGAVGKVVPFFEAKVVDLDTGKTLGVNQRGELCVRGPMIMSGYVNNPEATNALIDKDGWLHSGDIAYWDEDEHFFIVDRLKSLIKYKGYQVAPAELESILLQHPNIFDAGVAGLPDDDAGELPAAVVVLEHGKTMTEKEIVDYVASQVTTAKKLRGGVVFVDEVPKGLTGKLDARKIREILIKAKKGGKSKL
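Purified P. pyralis luciferase, 10 nM final, with Km-level 10 uM D-luciferin and 10 uM ATP in 50 mM Tris acetate pH 7.5, 10 mM Mg acetate, 0.01% Tween-20, 0.05% BSA; 6-point qHTS titration about 60 µM downward; luminescence read.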
Numbers stand for hits; – = inactive; ? = inconclusive; · = no result given; [ ] = another dose, or the depositor's remark. In the library only some 7.5% were active in any assay of this set; here they are far more common. The call rests on the fitted dose curve; in most records, active means well fitted curve in the direction sought with a large enough effect; inconclusive means small, poorly fitted or top-dose-only effect, or another doubt; inactive means no such curve, though single readings can be large; an effect the other way counts as inactive or inconclusive.

SMILES | SMN2 splice enh | NPC1 promoter act | ELG1 genotoxic | KinaseGlo FLuc | Rab9 prom act | FLuc counter
O=C1CCN(CCc2ccccc2)CCN1[C@H](CSc1ccccc1)c1ccccc1 | · | – | – | · | – | ?
COc1ccc(-n2nc(C(=O)NCC(=O)N3CCN(Cc4ccccc4)CC3)c3ccccc3c2=O)cc1 | · | – | – | · | – | ?
CC(NC(=O)c1sc2ccccc2c1Cl)C1CCCO1 (stereo not drawn) | 11.2µM | ? | ? | – | ? | 9.53µM
COc1ccc(NC(=O)CSc2nc3ccccc3c(=O)n2CCCC(=O)NCC2CCCO2)c(OC)c1 (stereo not drawn) | · | – | – | · | – | –
CCN(CC)c1ccc(C=Nc2cccnc2Cl)c(O)c1 | · | – | – | · | –[1.84 µM] | 2.39µM
COc1ccc(-c2cn3cccnc3n2)cc1Br | ? | – | ? | – | – | 19µM
COc1cc(NC(=O)c2ccc3oc(=O)c(S(=O)(=O)c4ccccc4)cc3c2)cc(OC)c1 | – | · | · | · | · | –
O=C(c1ccccc1-c1nc2ccccc2[nH]1)N1CCOCC1 | – | – | – | – | – | –[2.3 µM]
Cc1ccc(-c2cc3ncc(C(=O)c4cc([N+](=O)[O-])ccc4O)cn3n2)cc1 | – | · | · | · | · | 9.5µM
Cc1ccc(NC(=O)CSc2nnc3n2CCCCC3)cc1 | – | – | – | – | – | –
Cc1ccc(CNc2ccc3c(c2)ncn3C)cc1 | 18µM | 3.2µM | 8.2µM | – | 2µM | 12µM
CSc1ncc(C(=O)Nc2ccccc2F)c(-c2ccccc2)n1 | · | – | – | · | – | –
O=C(CCN1C(=O)/C(=C\C=C\c2ccccc2)SC1=S)Nc1cccc(C(=O)O)c1 | · | 3.2µM | ? | · | ? | 0.95µM
CCc1ccc(OC(=O)CSc2nnc(-c3ccc4c(c3)OCO4)o2)cc1 | · | · | · | · | · | –
CCCCCCC1/C(=N\NC(=O)c2ccccc2)CCC1C(=O)OC (stereo not drawn) | · | – | – | · | – | –
Cn1c(/N=C/c2cccs2)nc2ccccc21 | – | – | – | ? | – | 1.1µM
O=C(/C=C/c1ccccc1[N+](=O)[O-])N1CCCCC1 | – | – | – | – | – | –
CC(=O)Nc1cccc(NC(=O)c2cccc3cccnc23)c1 | · | – | – | · | – | 13.5µM
CC(C)c1ccc(C(O)P(=O)(OC2CCCCC2)OC2CCCCC2)cc1 (stereo not drawn) | · | – | – | · | – | –
O=C(Nc1ccncc1)c1ccc2c(c1)OCCO2 | – | – | – | – | – | 17µM
COc1ccc(/C=N\Nc2ncc(F)c(N3CCOCC3)n2)cc1OC | · | – | – | · | – | 11µM
NS(=O)(=O)c1ccc(CNC(=O)/C=C/c2ccc(Cl)c(Cl)c2)cc1 | – | – | – | – | – | –
COc1ccc(/C=N/N=C/c2ccc(OC)c(OC)c2)cc1OC | – | – | – | – | – | –
O=C(Nc1ccccn1)c1ccc(COc2ccccc2Cl)o1 | – | – | ? | – | – | 17µM
O=c1[nH]cnc2c1sc1nc(-c3ccccc3)c3c(c12)CCCC3 | – | – | – | – | – | –
SMILES | SMN2 splice enh | NPC1 promoter act | ELG1 genotoxic | KinaseGlo FLuc | Rab9 prom act | FLuc counter
COc1ccccc1N1CCN(C(=O)c2cc(-c3cccc(Cl)c3)on2)CC1 | – | – | – | – | – | –
Cc1ccc(C)c(N2CCN(C(=O)Cn3c(C)c4cnn(-c5ccccc5)c(=O)c4c3C)CC2)c1 | – | · | · | · | · | –
Cc1ccc(C(=O)NCc2nnc(SCC(=O)Nc3ccccc3)n2C)cc1 | – | – | – | – | – | 21.3µM
Cc1cc(C)cc(NS(=O)(=O)c2ccc3[nH]cc(C(=O)N4CCc5ccccc54)c(=O)c3c2)c1 | –[1.84 µM] | – | – | – | – | –
COc1cc(C)ccc1OCc1cc(C(=O)N2CCC(c3ccc(F)cc3)C2)no1 (stereo not drawn) | · | 2.2µM | ? | · | 2.2µM | 7.6µM
O=C(CSc1nnc(Cc2ccccc2)n1-c1cccc(Cl)c1)NNC(=O)Cc1ccccc1 | – | – | – | – | – | –
O=C(CSc1n[nH]c(=O)n1Cc1ccco1)c1ccc2c(c1)OCCO2 | · | – | ? | · | ? | 15µM
Cc1ccc(C(=O)OCCc2c(C)[nH]n(-c3ccccc3)c2=O)cc1 | – | – | – | – | – | 13µM
Cc1ccc(C(=O)Nc2nc3ccc(S(C)(=O)=O)cc3s2)o1 | 4µM | 2.8µM | ? | 13µM | 2.5µM | 3µM
COc1ccc(Nc2cc(C(=O)NCc3ccccc3)c3ccccc3n2)cc1OC | – | · | · | · | · | –
COc1cc(NC(=O)c2cccc3c2C(=O)N(C2CCCCC2)C3)cc(OC)c1 | – | · | · | · | · | –
Cc1cc(C)nc(NC(=O)c2ccc3c(c2)OCO3)c1 | – | – | – | ? | – | 17µM
COc1ccc(-c2nc(SCC(=O)Nc3ccc4c(c3)OCCO4)c(-c3ccccc3)[nH]2)cc1 | – | · | · | · | · | 6µM
COc1ccc(-c2nc3sc(CCNC(=O)c4ccc(Br)o4)c(C)n3n2)cc1 | · | · | · | · | · | 11µM
CCN(CC(=O)Nc1ccc2c(c1)OCCO2)C(=O)CC(NC(C)=O)c1ccccc1 (stereo not drawn) | · | – | – | · | – | –
Clc1ccc(N=c2ssnc2Cl)cc1 | – | – | – | – | – | ?
O=C(NCCc1ccccc1)c1ccc(Cn2c(SCc3ccc(F)cc3)nc3cccnc32)cc1 | · | · | · | · | · | 4.8µM
O=C(Nc1ccc(N2CCCCC2)cc1)c1ccc([N+](=O)[O-])o1 | · | 0.5µM | 6.5µM | · | 2.5µM | 1.5µM
O=C(CSc1cn(CC(=O)N2CCOCC2)c2ccccc12)N1CCOCC1 | · | – | – | · | – | –
CC(=O)Nc1cc(C(=O)OCC(=O)c2ccccc2)ccc1C | 10µM | 3.16µM | 14.6µM | – | 4.47µM | 19µM
CC(=O)c1ccc(-c2ccc(C(=O)Nc3nc(C)c(C(C)=O)s3)o2)cc1 | · | – | – | · | – | –
Cc1nn(Cc2c(F)c(F)c(F)c(F)c2F)c(C)c1NC(=O)c1cccc(COc2ccc(Cl)cc2)c1 | 18µM | ? | – | – | ? | 12µM
CCOC(=O)CNC(=O)c1sc(NC(=O)c2ccccc2F)nc1C | · | ? | 9.2µM | · | ? | 11µM
O=C(O)c1ccc(-c2nc(-c3cccc(C(F)(F)F)c3)cs2)cc1 | – | – | – | – | – | ?
O=C(O)c1cccc(N2CCCC2=O)c1 | – | – | – | – | – | –
CCc1nn(CC(=O)NC(C)c2ccccc2)c(=O)c2cc3sccc3n12 (stereo not drawn) | – | · | · | · | · | –
Cc1cc(C(=O)OCC(=O)c2cccs2)ccc1[N+](=O)[O-] | · | – | – | · | – | ?
Cc1noc(C)c1COc1ccccc1C(=O)N(C)CC(=O)Nc1ccc(F)c(F)c1F | · | – | – | · | – | ·
c1cncc(CSc2ccc(-c3cccs3)nn2)c1 | – | ? | – | – | 3.55µM | 16.9µM
Cc1ccc(CN(C(=O)c2cc3ccccc3oc2=O)C2CCS(=O)(=O)C2)cc1 (stereo not drawn) | – | ? | – | – | ? | 17µM
